Screens as filed in PubChem.
An excerpt weighted towards active compounds, which were near 2.7% of everything screened.
F508del corr: CFTR F508del correction in bronchial cells | AID 720511 | 350,000 compounds, 0.36% hits | CFBE cells, YFP halide quenching; stimulated with forskolin plus potentiator P3; % fluorescence drop versus neutral controls | activity (quench increase), % at 7.58 µM;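 active = mean added fluorescence quench of at least 8% versus neutral control, with both replicates also reaching 8%; inconclusive = only one of the mean or replicate conditions met; inactive = mean below 8% and not both replicates reaching 8%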;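 note: cells transiently co-express mutant CFTR-F508del with the halide-sensitive YFP; corrector assay measuring rescue of mutant channel to the surface after 24 h compound exposure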
EWS-Fli block: inhibitors of EWS/Fli oncoprotein transcriptional activity; A673 NR0B1-luciferase reporter, viability-normalised; inhibition, % at 12.6 µM; 350,000 compounds, 0.67% hits; AID 651661;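 active = mean inhibition of at least 50% after viability correction, with every replicate also passing that limit; inconclusive = mean reaches 50% but only one of two replicates passes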;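 note: firefly luciferase signal divided by Alamar Blue viability fluorescence both relative to DMSO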
PAX8 inh HTS: lowers PAX8-driven luciferase in RMG-I cells | inhibition, % at 12.6 µM | RMG-I TPO-luciferase reporter, SteadyGlo, 24 h | 360,000 compounds, 1.2% hits;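 active = mean replicate inhibition at least 60% with every replicate also reaching 60%; inconclusive = only one of the two criteria is met; inactive = mean below 60% and not all replicates reaching 60%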;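 note: luciferase light reporting Pax8 driven TPO promoter activity; plate controls were median of neutral control wells for no effect and mitoxantrone controls for full effect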
INS-1E GSIS act: primary screen for activators of insulin secretion dependent on glucose, INS-1E cells, GLuc reporter luminescence. 370,000 compounds, 0.61% hits. INS-1E GLuc reporter insulin secretion, 2-3 h. AID 743287. activation, % at 16.6 µM;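 active = lowest replicate activation of at least 40%, so every replicate reaches that level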;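 note: 0% = median of neutral control wells and 100% = median of IBMX positive control wells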
Env fusion inh: blocks HIV Env-driven cell-cell fusion; HeLa-JRFL Env/CEM21 cell fusion, luciferase; inhibition, % at 12.3 µM; 360,000 compounds, 1.1% hits; AID 651610;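 active = mean replicate inhibition score of at least 50 and every replicate individually at or above 50; inconclusive = only one of the two criteria met; inactive = mean below 50 and not all replicates reaching 50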;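 note: 0% = plate neutral controls and 100% = maraviroc near 300 nM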
PGC1a acetyl inh: PGC1a acetylation modulation, inhibitor mode. inhibition, % at 15.6 µM. U2OS PGC1a acetylation, AlphaScreen anti-acetyl-lysine; with virally co-expressed GCN5 acetyltransferase. 350,000 compounds, 0.17% hits;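 active = every replicate shows inhibition of at least 40%; inconclusive = mean inhibition at least 40% but some replicate below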;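 note: 0% = neutral control wells and 100% = positive control wells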
Active calls of the source: *; i = inactive; ? = inconclusive; . = no result given; [ ] = remark or other dose.

SMILES	F508del corr	EWS-Fli block	PAX8 inh HTS	INS-1E GSIS act	Env fusion inh	PGC1a acetyl inh
CCN1CCN(c2ccc(NC(=O)c3ccc([N+](=O)[O-])o3)cc2Cl)CC1	1.7	32.9	83.3*	-15.6	-435.1	.
O=C(c1cc(S(=O)(=O)N2CCN(c3ccccc3)CC2)ccc1Cl)N1CCCC(C(F)(F)F)C1 (stereo not given)	2.3	23.9	16.2	-49.8	.	.
COc1ccccc1NS(=O)(=O)c1ccc(-c2cnc(C3CC3)o2)cc1	2.9	.	41.3	11.0	-11.6	-26.5
CN1C(=O)c2cc(NS(=O)(=O)c3ccc(Cl)cc3)ccc2OC[C@@H]2O[C@H](CC(=O)N3CCc4ccccc4C3)CC[C@@H]21	4.8	8.1	60.9*	3.5	-1.5[16.7 µM]	-0.3
C[C@@H]1CN([C@H](C)CO)C(=O)c2cc(NC(=O)CCN3CCOCC3)ccc2O[C@H]1CN(C)C	2.0	-3.8	-11.3	8.9	.	6.8
CC1(Cc2ccc3c(c2)OCO3)C(=O)Nc2ccc(-c3cccc(C(F)(F)F)c3)cc21 (stereo not given)	.	19.1	7.6	.	7.7	-6.9
COC(=O)C[C@@H]1CC[C@H](NS(=O)(=O)c2ccc(OC)cc2)[C@@H](CO)O1	-2.7	-5.8	-0.4	2.7	1.1[16.7 µM]	1.2
CCC(=O)c1cc2c(C)cc(=O)oc2c(C)c1OC(C)=O	.	.	-16.5	7.8	-94.3	.
Cc1cc(C2=NNC(=NCCc3ccccc3)SC2)c(C)n1-c1c(C)n(C)n(-c2ccccc2)c1=O	3.0	8.8	-36.6	19.8	-11.0	62.9*
CCCCNCC1CCCO1 (stereo not given)	-0.7	-8.2	2.2	41.4*	1.2	.
CC(Oc1ccc2ccc(=O)oc2c1)C(=O)NCCN1CCOCC1 (stereo not given)	0.4	.	-19.9	14.2	65.4*	-0.6
Cc1noc(C)c1NC(=O)N(C)C[C@@H]1Oc2ccc(NC(=O)CCCCCC(=O)Nc3ccccc3N)cc2C(=O)N([C@H](C)CO)C[C@@H]1C	1.7	-2.7	-20.4	-1.9	.	2.9
CCCCCCN(C(=O)CCCCCN1C(=O)NC(c2cccc([N+](=O)[O-])c2)C(C(=O)OCc2ccccc2)=C1C)C(C(=O)NCCCC)c1ccc(OCC(=O)OC)c(C(=O)OC)c1 (stereo not given)	2.4	69.4*	49.0	1.0	-75.2	.
CC1(C)C2CCC1(C)C(OC(=O)C[n+]1ccccc1N)C2 (stereo not given)	1.3	-8.0	15.4	41.5*	0.5	-2.6
CN1C(=O)c2cc(NC(=O)c3ccc(F)cc3)ccc2OC[C@@H]2O[C@H](CC(=O)N3CCOCC3)CC[C@@H]21	2.2	14.2	-11.3	-0.5	19.8[16.7 µM]	2.0
COC(=O)[C@]12C[C@H](CC(=O)N3CCN(C(=O)c4ccco4)CC3)C(=O)N(Cc3ccccc3)C1=C[C@H](C(C)(C)C)O[C@@H]2C	-0.5	5.8	74.3*	.	1.3	.
CN(C)CC(=O)Nc1ccc2c(c1)[C@H]1C[C@@H](CC(=O)N3CCOCC3)O[C@@H](CO)[C@H]1O2	0.8	-8.6	-3.7	-4.1	-12.0[16.7 µM]	-1.3
Cc1ccc(Nc2nc(N)nc(CCl)n2)c(C)c1	-1.3	43.8	106.4*	-3.0	41.5	3.7
Cc1noc(C)c1NC(=O)Nc1ccc2c(c1)C(=O)N([C@@H](C)CO)C[C@H](C)[C@@H](CN(C)C(=O)Nc1ccc(C(F)(F)F)cc1)OCCCC[C@@H](C)O2	-2.7	-2.3	32.1	-3.3	-10.0[16.7 µM]	1.1
Cc1cc(NC(=O)CCCN2C(=O)/C(=C\c3cccs3)SC2=S)no1	.	.	2.8	54.1*	3.5	9.4
COc1ccc(NC(=O)Nc2ccc3c(c2)C(=O)N([C@H](C)CO)C[C@@H](C)[C@H](CN(C)S(=O)(=O)c2ccccc2)OCCCC[C@@H](C)O3)cc1	2.6	9.9	-5.7	-5.7	14.0[16.7 µM]	-8.6
Cc1ccccc1OCc1n(CC(=O)OC2CC(C)CCC2C(C)C)c2ccccc2[n+]1C (stereo not given)	-1.6	?	105.4*	77.2*	71.0*	12.3
Cc1ccc(S(=O)(=O)N(C)C[C@H]2OCCCC[C@H](C)Oc3ccc(NS(=O)(=O)c4ccc(F)cc4)cc3C(=O)N([C@H](C)CO)C[C@@H]2C)cc1	0.3	16.8	80.0*	5.8	-42.0[16.7 µM]	-2.1
N#Cc1c(N)nc(SCc2ccccn2)c(C#N)c1-c1cccs1	.	.	.	-16.4	55.9*	10.5
COCC(=O)Nc1ccc2c(c1)OC[C@@H](C)N(Cc1cncnc1)C[C@H](C)[C@H](OC)CN(C)C2=O	.	.	.	19.5	.	.
SMILES	F508del corr	EWS-Fli block	PAX8 inh HTS	INS-1E GSIS act	Env fusion inh	PGC1a acetyl inh
Cc1cc(NC(=O)CSc2nc3ccccc3c(=O)n2Cc2ccc(F)cc2)no1	.	.	.	.	-0.1	.
C[C@H](CO)N1C[C@H](C)[C@@H](CN(C)Cc2ccc(Cl)c(Cl)c2)Oc2c(NS(=O)(=O)c3ccc(F)cc3)cccc2C1=O	2.3	9.8	14.6	-19.0	3.7	-31.1
COc1ccc(NC(=O)Nc2ccc3c(c2)CC(=O)N([C@@H](C)CO)C[C@@H](C)[C@H](CN(C)S(=O)(=O)c2cn(C)cn2)O3)cc1	2.3	-5.8	6.4	-2.4	-6.3[16.7 µM]	0.4
COc1cc2c(cc1OC)C(Nc1ccccc1)=NC(C)(C)C2	1.2	-0.7	12.4	56.8*	20.7	5.9
CNc1ccc2ncc(-c3ccc(OC)c(OC)c3)n2n1	0.6	-1.4	-52.6	34.9	58.3*	58.3*
COCCCn1c(C(=O)Nc2ccc3c(c2)OCO3)cc2c(=O)n3cccc(C)c3nc21	1.6	24.2	1.8	-1.7	63.5*	-4.5
COCC(=O)N1CCC2(CC1)CN(C(=O)Cc1ccccc1)[C@H](CO)c1c2c2ccc(OC)cc2n1C	1.9	4.7	.	-20.7	.	6.1
CCCC(=O)NC(c1ccc(OC)cc1)c1ccc2cccnc2c1O (stereo not given)	0.5	26.1	77.0*	18.9	6.7	.
CC(C)NC(=O)N1CC2(C1)[C@H](c1ccccc1)[C@@H](CO)N2C(=O)C1CCC1	1.5	-7.4	.	6.5	.	-1.4
CCN(CC)CC#CCC(C)(c1ccccc1)c1ccccc1	.	.	.	-20.2	65.3*	-37.5
O=C(NC1=C(NC2CCS(=O)(=O)C2)C(=O)c2ccccc2C1=O)c1ccccc1 (stereo not given)	6.3	29.7	95.6*	-32.2	56.6*	.
CN(C)CC#Cc1ccc([C@@H]2[C@H](CO)N3CCCCN(S(=O)(=O)c4ccccc4F)C[C@@H]23)cc1	-1.8	11.4	-10.9	1.2	.	-5.4
COC(=O)C[C@@H]1CC[C@@H]2[C@@H](COc3ccc(NC(=O)C4CC4)cc3C(=O)N2C)O1	-3.2	-2.7	-12.1	1.9	5.0[16.7 µM]	-3.9
COC(=O)C1=C(C)N(Cc2ccc(C(F)(F)F)cc2)C(=NCC2CC2)NC1c1cccc(Cl)c1 (stereo not given)	2.9	28.5	68.3*	.	21.9	.
CCOC(=O)c1c(NC(=O)C(NCCN(C)C)c2ccccc2)sc2c1CCCC2 (stereo not given)	1.4	58.9*	38.2	-15.9	-1.6	.
CCOC(=O)C1=C(CC)Nc2ccccc2N=C1NC(=O)c1ccc(S(=O)(=O)N(C)C)cc1	.	.	-29.2	.	-69.1	7.4
CCN(CC(=O)Nc1cc(Cl)ccc1C)C(=O)c1ccc(=O)n(Cc2ccccc2)n1	0.7	.	31.4	-14.7	109.7*	.
CCS(=O)(=O)Nc1ccc2c(c1)C(=O)N(C)C[C@H](OC)[C@H](C)CN(Cc1ccccn1)[C@H](C)CO2	0.1	8.7	-11.1	2.6	-9.1[16.7 µM]	8.8
O=C(Cc1ccsc1)NNC(=O)c1ccccc1Cl	3.4	6.2	2.5	41.7*	5.3	.
C[C@@H]1CN([C@@H](C)CO)C(=O)Cc2cc(NS(=O)(=O)c3ccc(F)cc3)ccc2O[C@H]1CN(C)Cc1ccc(Cl)c(Cl)c1	-3.5	23.4	93.3*	196.4	100.3*[16.7 µM]	34.2
C[C@H]1CN([C@@H](C)CO)C(=O)c2cc(C#CC3CCCCC3)cnc2O[C@@H]1CN(C)C(=O)C1CCCCC1	-0.2	19.0	.	-10.6	.	3.3
